Screening results deposited in PubChem BioAssay by National Center for Advancing Translational Sciences (NCATS).
PKM2 inh: PKM2 (human) enzyme inhibition; P14618; purified PKM2, ATP generation, Kinase-Glo luminescence; Potency, µM (doses to about 57.5 µM), most hits filed as inhibitors; hit rate 0.058% among 260,000; active means well fitted inhibition curve with a large enough effect; further: nearly all actives have a fitted effect of over 60% in size
Target sequence (P14618 whole entry, looked up): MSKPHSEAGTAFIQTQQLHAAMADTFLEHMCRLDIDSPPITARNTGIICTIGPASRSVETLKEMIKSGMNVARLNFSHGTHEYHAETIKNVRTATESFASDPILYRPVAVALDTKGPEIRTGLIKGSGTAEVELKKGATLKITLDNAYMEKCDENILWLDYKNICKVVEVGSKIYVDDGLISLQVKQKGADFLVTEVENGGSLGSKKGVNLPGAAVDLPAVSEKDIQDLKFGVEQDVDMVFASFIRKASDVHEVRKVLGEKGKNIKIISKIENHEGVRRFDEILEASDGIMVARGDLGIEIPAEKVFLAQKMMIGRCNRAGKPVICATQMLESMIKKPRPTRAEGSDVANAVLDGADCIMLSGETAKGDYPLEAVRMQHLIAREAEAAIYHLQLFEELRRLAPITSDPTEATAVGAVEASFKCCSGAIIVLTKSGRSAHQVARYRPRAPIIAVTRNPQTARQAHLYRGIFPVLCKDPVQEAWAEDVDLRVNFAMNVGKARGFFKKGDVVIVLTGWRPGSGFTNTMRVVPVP
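Enzyme run at intermediate activity with final 0.1 mM ADP, 0.5 mM PEP (50 mM imidazole pH7.2, 50 mM KCl, 7 mM MgCl2), incubated 1 h at r.t. ATP formed read by Kinase-Glo luminescence, normalized to no-enzyme (full inhibition) and uninhibited wells.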
Numbers stand for hits; i = inactive; [ ] = dose if it differs, or a comment. The entries come from a sample that favours hits as a whole.

SMILES	PKM2 inh
Cc1ccccc1NS(=O)(=O)c1ccc2oc(=O)ccc2c1	i
COc1ccccc1C(=O)Nc1ncc2c(n1)CC(c1ccco1)CC2=O (stereo unspecified)	i
COc1ccc(-c2csc(NC(=O)CSc3nc(C)nc4sc(C(=O)O)c(C)c34)n2)cc1	i
COc1ccc(C(=O)N2CCC(n3c(C)nc4cc(F)ccc43)CC2)cc1	i
Cc1ccc(C(=O)COc2nc(C)nc3ccccc23)cc1	i
CC1(C)CC(Nc2ccc(Nc3ccccc3)cc2)CC(C)(C)N1	i
O=C(OCCOc1cccc(Cl)c1)c1ccc2ncsc2c1	i
COC(=O)c1ccc(COc2ccccc2/C=C/C(=O)c2ccc(OCC(=O)O)cc2)cc1	i
COc1cccc(-c2nc(-c3ccccn3)no2)c1	14.1µM
Cc1ccc(C(=O)O/N=C(\N)c2ccccn2)cc1	5.62µM
CCN1/C(=C/c2ccc3ccccc3[n+]2CC)C=Cc2ccccc21	14.1µM
COc1cccc(/C=N/Nc2nccnc2Cl)c1O	14µM
COc1ccc(-c2csc(NC(=O)c3cccs3)c2C(=O)O)cc1OC	22µM
NC(=O)COC(=O)/C=C/c1cccc(Br)c1	i
O=[N+]([O-])c1ccc(OCc2cnc(Cl)s2)c([N+](=O)[O-])c1	i
COC(=O)c1c(N2C(=O)CC(Sc3ccccc3C(=O)O)C2=O)sc2c1CCCC2 (stereo unspecified)	i
c1cc(-c2nnc(-c3ccncc3)o2)ccn1	i
N#C/C(=C\c1ccc(F)c(Cl)c1)S(=O)(=O)c1ccccn1	i
COc1ccc(C(=O)OCC(=O)NCc2ccccc2)c(OC)c1OC	i
O=C(N/N=C/c1ccc(F)cc1)c1cc(-c2ccco2)nc2ccccc12	i
COc1ccccc1/C=C1\SC(=S)N(CCC(=O)Nc2cccc(O)c2)C1=O	i
Cc1nc2ccc(C(=O)NCc3ccc4c(c3)OCO4)cc2s1	i
CCOC(=O)c1c(-c2ccccc2)csc1NC(=O)CSc1nnc(C)s1	i
Oc1ccc(/C=N/N2CCN(C3c4ccccc4-c4ccccc43)CC2)cc1O	i
O=C1CCN(S(=O)(=O)c2ccccc2)CCN1CCOCc1cccc(F)c1	i
SMILES	PKM2 inh
CCn1c(SCC(=O)Nc2cccc(C)c2)nc2nc3c(cc2c1=O)COC(C)(C)C3	i
Cc1cc(NC(=O)CSc2nc3c(cc2C#N)CCCC3)no1	i
Cc1cccc(N2CCN(C(=O)C3CC(=O)N(C4CCCC4)C3)CC2)c1C (stereo unspecified)	i
CC(=O)c1ccc(S(=O)(=O)N2CCN(C(=O)CSc3ccc(C)c(C)c3)CC2)cc1	i
Cc1ccc(S(=O)(=O)/N=c2\ccc(Cl)cn2C(F)F)cc1	i
CC(=O)N(c1nnc(-c2cccc(C)c2)s1)C1CCCC1	i
O=c1ccc2cc(S(=O)(=O)NCc3ccccc3)ccc2[nH]1	i
COc1cc([N+](=O)[O-])ccc1NC(=O)COC(=O)c1ccc(NC(N)=O)cc1	i
Cc1occc1C(=O)O/N=C(\N)c1ccccc1	7.08µM
O=C(Cn1nnc(-c2ccc3c(c2)OCO3)n1)NCc1ccccc1	i
Cc1c(CCC(=O)NC2CC2)c(=O)oc2cc(O)ccc12	i
CC(C)(C)NC(=O)C(c1ccncc1)N(Cc1ccc(F)cc1)C(=O)c1ccc(-c2ccccc2)[nH]1 (stereo unspecified)	i
COc1cc(C2Oc3ccccc3C=C2[N+](=O)[O-])cc(OC)c1OC (stereo unspecified)	i
Cc1[nH]n(-c2ccccc2)c(=S)c1C=Nc1ccc([N+](=O)[O-])cc1	11.2µM
CC1(C)CC(=O)C2=C(C1)O[C@@]1(c3ccsc3)Cc3cc(C#N)ccc3C2O1	i[11.5 µM]
Cc1ccc(CNC(=O)CCC2CCCN(C(=O)c3ccc4c(c3)OCO4)C2)o1 (stereo unspecified)	i
CCOC(=O)/C=C1\SCC(=O)N1CC(=O)Nc1cccc(F)c1	i
Cn1c(=O)c2c(nc(Br)n2C/C=N/NC(N)=S)n(C)c1=O	i
COc1ccc(-c2nc3oc4cc(OC)ccc4c(=O)c3c(=O)n2Cc2ccco2)cc1	i
Cc1ccc(CC2CC(=O)N(Cc3ccco3)C2=O)cc1 (stereo unspecified)	i
Cc1cccc(NC(=O)c2onc3c2CCCC3)n1	12.6µM
CCOc1ccc(N2C(=O)CC(Sc3ccccc3C(=O)O)C2=O)c([N+](=O)[O-])c1 (stereo unspecified)	i
Cc1ccc2[nH]c(=O)cc(C(=O)OC(C)C)c2c1	i
COc1ccc(S(=O)(=O)NCc2c(-c3ccccc3)noc2C)c(OC)c1	i
CN(C)S(=O)(=O)c1cccc(NC(=O)CSc2cccc3cccnc23)c1	i
SMILES	PKM2 inh
O=C(Nc1ccccn1)c1cc2ccccc2o1	12.6µM
O=[N+]([O-])c1cccc(S(=O)(=O)c2ccc(NCCO)c([N+](=O)[O-])c2)c1	i
COc1ccc(NC(=O)c2ccccn2)cc1	14µM
Cc1ccc(CNC(=O)Cn2ccc3cc(S(=O)(=O)N4CCCC4)ccc32)o1	i
Cc1c(C(=O)N2CCOCC2)c(S(=O)(=O)Nc2ccc(OC(F)(F)F)cc2)c(C)n1C	i
Cc1ccc(CNC(=O)CC2(CC3=NS(=O)(=O)c4ccccc4N3)CCCC2)cc1	i
COc1cc(/C=N\Nc2nc(-c3ccc(C)cc3)c(NC(C)=O)s2)ccc1O	i
CCCCNS(=O)(=O)c1ccc2nc(SCC(=O)c3ccccc3OC)[nH]c2c1	i
O=[N+]([O-])c1ccc(NCCCNS(=O)(=O)c2ccccc2)c(Cl)c1	i
O=C(NCc1ccc(/C=c2\sc3n(c2=O)CCN=3)o1)C(=O)Nc1ccccc1	i
Cc1cc(NC(=O)CSc2nncc(=O)n2N)no1	i
O=C(NCCc1nc2ccc(Cl)cc2[nH]1)C1CCC(=O)N(Cc2cccc(F)c2)C1 (stereo unspecified)	i
Cc1[nH]c(=S)sc1Cc1ccc(F)cc1	i
O=C(CC(C(=O)NCc1ccccc1)c1nc2ccccc2c(=O)[nH]1)NCc1ccccc1 (stereo unspecified)	i
CCN(C(=O)CSc1cc(C)c2cccc(C)c2n1)C1CCS(=O)(=O)C1 (stereo unspecified)	i
Cc1ccsc1/C=N/Nc1nc(=O)[nH]nc1C	14.1µM
COc1ccc(CN=C2NN=C(c3ccccc3)CS2)cc1	i
C/C(=N/NC(=O)c1cccs1)c1c(C)[nH]n(-c2nc3ccccc3s2)c1=O	14.1µM
Cc1ccc(C2=C/C(=C/c3cccnc3)C(=O)O2)c(C)c1	i
Cc1ccc2c(c1)C(N1CCCC1=O)CC(c1ccco1)N2 (stereo unspecified)	14.1µM
Cn1ncc(Cl)c1C(=O)N1CCC(Cc2ccccc2)CC1	i
COc1ccc(/C=N/Nc2nccnc2Cl)cc1	13µM
COc1ccc(OCC(=O)N2CCN(S(=O)(=O)c3ccccc3[N+](=O)[O-])CC2)cc1	i
Cc1cccc(NS(=O)(=O)c2ccc3oc(=O)ccc3c2)c1C	i
COc1ccc([C@]23Cc4ccccc4C(O2)C2=C(CC(C)(C)CC2=O)O3)cc1	i[11.5 µM]
SMILES	PKM2 inh
Cc1ccc(-c2nc3ccccc3n2C)o1	13µM
COCCOC(=O)/C(C#N)=C/c1cn(Cc2ccccc2)nc1-c1cccnc1	i
O=S(=O)(c1ccc(OCC2CO2)cc1)c1ccc(OCC2CO2)cc1 (stereo unspecified)	i
Cc1ccc(-c2nn(-c3ccccc3)cc2C=O)o1	i
COc1ccc(-c2nc3ccccc3[nH]2)cc1	12.6µM
Cc1c(F)cccc1NS(=O)(=O)c1ccc2c(c1)c(=O)n(C)c(=O)n2C	i
COc1ccc(NC(=O)c2ccc(NC(=O)CSc3nccc(=O)[nH]3)cc2)cc1	i
Cc1ccsc1/C=C1\CCc2ccccc2C1=O	25µM
